# In the supplement of paper PMC4894684:
# Where a name gives a salt, the structure may show the parent alone. ± gives the standard deviation of the averaged measurements.
# Tested on: Toxoplasma gondii RH (in HFF)
# Experiment: parasite growth relative to the screen mean (all compounds = 100%); higher = less inhibition of parasite growth
# Details: 5 µM; 72 h; oxygen 21 %
# How it was run: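 Values give growth relative to the screen mean. The screen mean (all compounds) is set at 100%, and two screens were averaged. Compounds at 5 µM final were placed on confluent human foreskin fibroblasts, which were infected within 2 h with RH β-Gal–GFP Toxoplasma (MOI 1:5) and kept 72 h at 21% O2 before a CPRG β-Gal readout against in-plate standard curves.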
row,SMILES,parasite growth [%]
1,OC(CN1CCC(Cc2ccc(F)cc2)CC1)c1ccc(Cl)cc1 (stereo not given) [Eliprodil],93.6 ± 21
2,CCCCCS(=O)(=O)CCCCCCCCCCn1c(-c2ccc(O)cc2)c(C)c2cc(O)ccc21,132 ± 30
3,C=CCN1CCc2cc(O)c(O)cc2C(c2ccccc2)C1 (stereo not given),135 ± 1.6
4,Cn1nnc2c(C(N)=O)ncn2c1=O [Temozolomide],89.4 ± 4.9
5,CC1(C)C[C@@H]1C(=O)N/C(=C\CCCCSC[C@H](N)C(=O)O)C(=O)O [Cilastatin sodium],117 ± 14
6,CC[C@H](NC(=O)c1c(C)c(-c2ccccc2)nc2ccccc12)c1ccccc1,98.6 ± 3.1
7,c1cc2c3c(c1)c1c(n3CCNC2)CCCC1 [WAY 629 hydrochloride],130 ± 4
8,NS(=O)(=O)C#Cc1ccccc1 [Pifithrin->m],123 ± 13
9,CCCCOC(=O)c1cc2c(cn1)[nH]c1ccccc12,150 ± 37
10,CC1(CN2CCC(n3c(=O)[nH]c4ccccc43)CC2)OCc2ccccc2-n2cccc21 (stereo not given),113 ± 47
11,COC(=O)Nc1ccc2[nH]cc(CCNC(C)=O)c2c1,81 ± 2.9
12,CN/C(=N\c1ccc(C2=NNC(=O)CC2C)cc1)NC#N (stereo not given) [Siguazodan],130 ± 23
13,Cc1nc2sccn2c(=O)c1CCN1CCC(=C(c2ccc(F)cc2)c2ccc(F)cc2)CC1 [Ritanserin],123 ± 15
14,COc1ccc(-n2[nH]c3c4c(ncc3c2=O)CCCCC4)cc1,105 ± 28
15,"CCCC(=O)Nc1ncnc2c1ncn2[C@@H]1O[C@@H]2COP(=O)(O)O[C@H]2[C@H]1OC(=O)CCC [Dibutyryl-cAMP, sodium salt]",125 ± 23
16,Cc1cc(I)ccc1Nc1c(C(=O)NOCC2CC2)cc(F)c(F)c1F,107 ± 21
17,COC(=O)C1=C(C)NC(C)=C(C(=O)OC)C1c1ccccc1[N+](=O)[O-] [Nifedipine],110 ± 36
18,Cn1cnnc1Sc1c([N+](=O)[O-])ncn1C,131 ± 11
19,O=c1oc(-c2ccc(C(F)(F)F)cc2)nn1Cc1cc(Cl)ccc1O,146 ± 11
20,CC(=O)N[C@@H](Cc1c[nH]c2ccccc12)C(=O)OCc1cc(C(F)(F)F)cc(C(F)(F)F)c1,108 ± 52

row,SMILES,parasite growth [%]
1,Cc1ccccc1N=Nc1ccc(NC(=O)c2ccnn2C)c(C)c1,82.7 ± 23
2,CCOC(=O)[C@H](CCc1ccccc1)N[C@H]1CCc2ccccc2N(CC(=O)O)C1=O [Benazepril hydrochloride],140 ± 36
3,NS(=O)(=O)c1cccc2c1c([N+](=O)[O-])cc1nc(O)c(O)nc12 [NBQX disodium salt],112 ± 14
4,Cc1ccc(CC2(O)CCN(CCOc3ccc(O)cc3)CC2)cc1,111 ± 35
5,CCN1CCCC1CNC(=O)c1cc(S(=O)(=O)CC)c(N)cc1OC (stereo not given) [Amisulpride],115 ± 14
6,CCc1ccc2c(-c3cccc(Cl)c3)nc(=O)n(CC)c2n1,152 ± 17
7,OC[C@H]1O[C@@H](n2cnc3c(NC4CCCC4)ncnc32)[C@H](O)[C@@H]1O [N6-Cyclopentyladenosine],77.4 ± 7.7
8,CN(C(=O)CCCOc1ccc2[nH]c(=O)ccc2c1)C1CCCCC1 [Cilostamide],69.6 ± 26
9,COc1cccc2c1C(=O)c1c(O)c3c(c(O)c1C2=O)C[C@@](O)(C(C)=O)C[C@@H]3O[C@H]1C[C@H](N)[C@H](O)[C@H](C)O1 [Daunorubicin hydrochloride],< 0
10,c1nc(CC2CCNCC2)c[nH]1 [Immepip dihydrobromide],100.2 ± 0.4
11,COc1ccc2cccc(N3CCN(CCNC(=O)c4ccc(F)cc4)CC3)c2c1,122 ± 20
12,COc1ccc2c(c1)c(CC(=O)O)c(C)n2C(=O)c1ccc(Cl)cc1 [Indomethacin],150 ± 30
13,CN1C(C(=O)Nc2ccccn2)=C(O)c2ccccc2S1(=O)=O [Piroxicam],153 ± 34
14,COC1CCC(C(=O)c2ccc3nc4c(cc3c2)CCCO4)CC1 (stereo not given),136 ± 27
15,C[C@@H](CN1CCC(Cc2ccccc2)CC1)[C@@H](O)c1ccc(O)cc1 [Ro 25-6981 maleate],121 ± 23
16,COc1cc(C(=O)OCCCN2CCCN(CCCOC(=O)c3cc(OC)c(OC)c(OC)c3)CC2)cc(OC)c1OC [Dilazep dihydrochloride],54.3 ± 11
17,COc1cc2c(CCNC(C)=O)c[nH]c2cc1Cl [6-Chloromelatonin],131 ± 24
18,Cc1ccc(Sc2cncc3sc(C(N)=O)cc23)cc1,148 ± 2.4
19,"OCCNCCCOc1cccc(Cl)c1Cl [2,3-DCPE hydrochloride]",103 ± 8.3
20,CN1CCc2cc(Cl)c(O)cc2[C@@H](c2ccccc2)C1,120 ± 46
